From PubChem BioAssay (Tox21) come the findings set out here.

The structures appear in SMILES notation. Where “and” joins values, the source holds several entries; their conditions need not be identical. Equal values may be shown once. Records with an inconclusive call do not appear. Entries that show only a call come without a potency. Calls of active or inactive are those of the source. The call rests on the fitted dose curve; in most records, active means well fitted curve in the direction sought with a large enough effect in the repeat runs; inconclusive means weak or mixed curves; inactive means no such curve, though single readings can be large; an effect the other way counts as inactive or inconclusive.

Assay [1] concerns the target Cytochrome P450 2C9 (Homo sapiens) (UniProt P11712). Briefly: Cytochrome P450 Family 2 Subfamily C Member 9 (CYP2C9) small molecule antagonists: luciferase reporter qHTS assay (AID 1671198). Further: potency means the concentration at half of the fitted maximal effect. A digest of the protocol:
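P450-Glo proluciferin substrate with CYP2C9 enzyme; 10 min RT preincubation, then NADPH regeneration 1 h at 37C; luciferin detection reagent 20 min RT, luminescence in relative luminescence units.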
A general note: A reporter such as luciferase makes a cellular process visible.

Assay [2] has as its target Voltage-gated inwardly rectifying potassium channel KCNH2 (Homo sapiens) (UniProt Q12809). Briefly: Human Ether-a-go-go-Related Gene (hERG) channel small molecule antagonists: fluorescence cell-based qHTS assay (AID 1671200).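 Further: hERG-expressing U2OS cells given a thallium stimulus after FluxOR II dye loading; series mostly up to about 77 µM.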 A digest of the protocol: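 Cell line hERG-U2OS; dye FluxOR II, 1 h RT dark; Tl+ stimulus; ex 480/em 540 nm, read each second for 2 min.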
(Block of hERG is tested as a sign of cardiac risk.)

In assay [3] the target is Cytochrome P450 1A2 (Homo sapiens) (UniProt P05177). Briefly: Cytochrome P450 Family 1 Subfamily A Member 2 (CYP1A2) small molecule antagonists: luciferase reporter qHTS assay (AID 1671199). Further: potency means the concentration at half of the fitted maximal effect. The gist of the method:
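Read-out is luminescence from luciferin detection reagent (20 min) proportional to CYP1A2 activity; compounds in DMSO preincubated 10 min with enzyme and proluciferin substrate, then NADPH regeneration solution, 1 h, room temperature.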

Assay [4] addresses Cytochrome P450 3A4 (Homo sapiens) (UniProt P08684). The assay can be described thus: Cytochrome P450 Family 3 Subfamily A Member 4 (CYP3A4) small molecule antagonists: luciferase reporter qHTS assay (AID 1671201). Further: potency means the concentration at half of the fitted maximal effect. The gist of the method: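 Room-temperature assay throughout: 10 min compound–enzyme/substrate preincubation, 1 h reaction after NADPH regeneration solution, 20 min detection. Luciferin formed from proluciferin substrate is quantified by luminescence.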
Further: nearly all actives have a fitted effect of over 50% in size.

Chain of Cytochrome P450 1A2 (Homo sapiens) (P05177 whole entry, looked up): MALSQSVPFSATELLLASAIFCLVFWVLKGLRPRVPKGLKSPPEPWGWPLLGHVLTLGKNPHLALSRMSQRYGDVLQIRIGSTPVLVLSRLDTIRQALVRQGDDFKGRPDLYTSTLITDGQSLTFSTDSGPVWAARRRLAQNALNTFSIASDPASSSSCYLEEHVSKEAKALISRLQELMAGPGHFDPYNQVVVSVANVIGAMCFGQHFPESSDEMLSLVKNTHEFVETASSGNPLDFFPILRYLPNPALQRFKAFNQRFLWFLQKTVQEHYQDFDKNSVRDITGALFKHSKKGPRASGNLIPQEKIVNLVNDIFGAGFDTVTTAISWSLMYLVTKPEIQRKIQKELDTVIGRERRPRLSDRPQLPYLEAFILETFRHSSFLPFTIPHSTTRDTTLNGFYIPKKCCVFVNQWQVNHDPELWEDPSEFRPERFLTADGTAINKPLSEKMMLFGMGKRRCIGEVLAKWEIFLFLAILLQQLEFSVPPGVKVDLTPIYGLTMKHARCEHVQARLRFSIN
Chain of Cytochrome P450 2C9 (Homo sapiens) (P11712 whole entry, looked up): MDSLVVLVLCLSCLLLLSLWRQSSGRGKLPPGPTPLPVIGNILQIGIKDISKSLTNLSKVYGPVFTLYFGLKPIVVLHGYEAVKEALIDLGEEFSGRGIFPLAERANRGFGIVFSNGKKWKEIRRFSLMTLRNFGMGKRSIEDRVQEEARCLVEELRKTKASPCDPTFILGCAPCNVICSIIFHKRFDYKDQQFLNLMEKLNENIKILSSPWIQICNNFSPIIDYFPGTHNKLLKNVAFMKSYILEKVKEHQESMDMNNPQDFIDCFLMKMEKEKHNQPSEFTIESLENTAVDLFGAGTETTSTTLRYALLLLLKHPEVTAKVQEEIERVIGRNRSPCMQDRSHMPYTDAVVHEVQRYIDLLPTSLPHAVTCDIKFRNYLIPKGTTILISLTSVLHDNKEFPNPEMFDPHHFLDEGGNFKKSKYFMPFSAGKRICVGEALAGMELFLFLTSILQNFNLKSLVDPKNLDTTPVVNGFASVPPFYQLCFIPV
Chain of Voltage-gated inwardly rectifying potassium channel KCNH2 (Homo sapiens) (Q12809 whole entry, looked up): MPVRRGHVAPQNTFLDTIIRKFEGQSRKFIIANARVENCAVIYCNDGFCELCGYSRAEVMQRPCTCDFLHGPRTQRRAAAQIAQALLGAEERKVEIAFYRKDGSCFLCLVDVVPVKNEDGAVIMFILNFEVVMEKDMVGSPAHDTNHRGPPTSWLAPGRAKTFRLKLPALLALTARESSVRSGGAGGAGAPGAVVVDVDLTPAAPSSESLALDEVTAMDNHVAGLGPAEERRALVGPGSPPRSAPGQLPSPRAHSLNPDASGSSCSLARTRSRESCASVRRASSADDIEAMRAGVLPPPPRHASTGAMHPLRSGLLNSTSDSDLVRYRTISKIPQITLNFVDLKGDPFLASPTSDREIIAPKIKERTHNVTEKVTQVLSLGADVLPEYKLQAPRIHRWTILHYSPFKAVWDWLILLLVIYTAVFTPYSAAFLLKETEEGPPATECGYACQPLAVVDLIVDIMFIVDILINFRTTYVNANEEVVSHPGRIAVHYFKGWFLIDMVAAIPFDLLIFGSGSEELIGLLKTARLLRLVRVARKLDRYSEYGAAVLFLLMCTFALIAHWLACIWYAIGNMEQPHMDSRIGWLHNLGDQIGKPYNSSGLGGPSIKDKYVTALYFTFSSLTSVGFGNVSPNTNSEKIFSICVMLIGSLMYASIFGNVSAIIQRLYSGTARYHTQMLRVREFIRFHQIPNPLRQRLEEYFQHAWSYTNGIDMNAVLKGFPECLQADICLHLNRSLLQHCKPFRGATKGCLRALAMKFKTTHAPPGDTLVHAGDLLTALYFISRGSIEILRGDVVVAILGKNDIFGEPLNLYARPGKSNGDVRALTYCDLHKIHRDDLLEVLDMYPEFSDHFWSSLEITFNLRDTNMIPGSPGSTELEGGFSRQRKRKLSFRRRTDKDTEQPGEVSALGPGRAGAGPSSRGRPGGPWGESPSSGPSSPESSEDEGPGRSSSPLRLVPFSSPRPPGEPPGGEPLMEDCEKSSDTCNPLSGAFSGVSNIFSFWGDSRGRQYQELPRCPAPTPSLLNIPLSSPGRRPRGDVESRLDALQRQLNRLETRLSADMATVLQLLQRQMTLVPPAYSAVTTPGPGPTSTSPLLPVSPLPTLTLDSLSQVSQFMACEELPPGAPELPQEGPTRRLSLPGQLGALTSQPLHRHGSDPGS
Chain of Cytochrome P450 3A4 (Homo sapiens) (P08684 whole entry, looked up): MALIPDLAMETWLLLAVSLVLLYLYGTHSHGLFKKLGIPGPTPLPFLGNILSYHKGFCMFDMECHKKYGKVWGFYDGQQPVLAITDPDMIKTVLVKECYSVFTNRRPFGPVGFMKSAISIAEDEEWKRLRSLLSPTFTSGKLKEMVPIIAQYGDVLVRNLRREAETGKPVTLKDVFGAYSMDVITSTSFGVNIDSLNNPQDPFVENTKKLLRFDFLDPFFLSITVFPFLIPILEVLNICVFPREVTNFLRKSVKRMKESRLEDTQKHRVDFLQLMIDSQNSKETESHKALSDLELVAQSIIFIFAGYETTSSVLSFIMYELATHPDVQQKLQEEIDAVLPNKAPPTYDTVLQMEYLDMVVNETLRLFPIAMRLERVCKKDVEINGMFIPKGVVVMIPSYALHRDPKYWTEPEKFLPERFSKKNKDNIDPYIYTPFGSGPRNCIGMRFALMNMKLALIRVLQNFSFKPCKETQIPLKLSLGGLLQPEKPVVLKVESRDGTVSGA

In the case of `CCN(CC)C(=O)c1cccc(C)c1`, the Potency entry in assay [1] and in assay [2] was “inactive” each time.

Take `CC(C)NCC(O)c1ccc(O)c(O)c1` (stereo unspecified): the Potency entry in assay [2] is “inactive”.

For `C=CCc1ccc(O)c(OC)c1`, in assay [3], the Potency is 31.5 µM (active) and 39.9 µM (active). Moreover, the Potency entry in assay [2] and in assay [4] was “inactive” each time.

`Cc1ccc(S(=O)(=O)O)cc1`: the Potency entry in assay [2] is “inactive”.

Take `C=C1CC[C@H](O)C/C1=C\C=C1/CCC[C@]2(C)[C@@H]([C@H](C)CCCC(C)C)CC[C@@H]12`: the Potency in assay [1] was 25 µM (active). Also, the Potency result in assay [2] is “inactive”.

Regarding `NC(=O)c1cccnc1`, the Potency entry in assay [1], in assay [3], in assay [2] and in assay [4] was “inactive” in each case.

As for `CCCCC1(COC(=O)CCC(=O)O)C(=O)N(c2ccccc2)N(c2ccccc2)C1=O`, in assay [2], the Potency entry was “inactive”.

For the molecule `CC1(C)O[C@@H]2C[C@H]3[C@@H]4CCC5=CC(=O)C=C[C@]5(C)[C@@]4(F)[C@@H](O)C[C@]3(C)[C@]2(C(=O)CO)O1`, the Potency result in assay [3] and in assay [2] was “inactive” each time.

For the molecule `COc1ccc2c(c1)c(CC(=O)O)c(C)n2C(=O)c1ccc(Cl)cc1`, the Potency in assay [1] was 22.6 µM (active) and 17.8 µM (active) and 13.8 µM (active). In addition, the Potency entry in assay [3], in assay [2] and in assay [4] was “inactive” each time.

On to `CC1(C)S[C@@H]2[C@H](NC(=O)[C@H](N)c3ccccc3)C(=O)N2[C@H]1C(=O)O`, for which the Potency entry in assay [3] and in assay [4] was “inactive” throughout.

`COc1ccc(OC(F)(F)F)cc1CN[C@H]1CCCN[C@H]1c1ccccc1`: the Potency in assay [4] is 1.78 µM (active).

With `CNNCc1ccc(C(=O)NC(C)C)cc1`, the Potency result in assay [2] is “inactive”.

For `C/C=C/C=C/C(=O)O`, in assay [2], the Potency result is “inactive”.

Regarding `Oc1ccccc1`, the Potency result in assay [2] was “inactive”.
